Test results: PubChem BioAssay (NCI)
Compounds without any hit were thinned out: in the full panel of roughly 83,000, 20% have a hit.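 Growth was measured after 48 h exposure to one concentration of compound in 96-well plates. Values under 10 count as active.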 Calls of active or inactive are those of the source.

Experiments:
Test in all cases: NCI-60 one-dose screen, 48 h (100 = growth as untreated, 0 = no growth, -100 = all killed)
Conditions in all cases: 10 µM unless noted
[1] = system: RPMI-8226 leukemia
[2] = system: OVCAR-8 ovarian
[3] = system: OVCAR-5 ovarian
[4] = system: OVCAR-4 ovarian
[5] = system: SK-OV-3 ovarian
[6] = system: IGROV1 ovarian
[7] = system: HS 578T breast
[8] = system: NCI/ADR-RES ovarian
[9] = system: T-47D breast
[10] = system: OVCAR-3 ovarian

Measured: growth

CCn1c2c(c3ccccc31)SC1c3cccn3CCN1C2=S (stereo unspecified)
inactive: [1] 76.7% | [2] 94.4% | [3] 104% | [4] 54.5% | [5] 99.9% | [6] 80% | [7] 81.2% | [8] 102% | [9] 41.9%

Cc1cc(Cl)ccc1Nc1nc(C(F)(F)F)ccc1C(=O)NCC(=O)N/N=C/c1c(Cl)cccc1Cl
active: [1] -20.6%
inactive: [2] 73.4% | [3] 87.8% | [4] 86.4% | [5] 88.5% | [6] 35.4% | [8] 77% | [9] 51.9%

CCN(CC)CCOc1ccc(C2=C(c3ccccc3)CCc3cc(OC)ccc32)cc1
active: [1] -64.7% | [7] -6.19% | [8] -26.1%
inactive: [2] 46.6% | [3] 22.2% | [4] 52.3% | [5] 68.9% | [10] 12.7% | [9] 25%

CN(CC(=O)N(Cc1ccc(C2CCCCC2)cc1)c1ccc(C(=O)O)cc1)S(=O)(=O)c1c(F)c(F)c(F)c(F)c1F
active: [2] 6.02% | [6] -24.8% | [9] -6.87%
inactive: [1] 11.3% | [3] 116% | [4] 83.8% | [5] 106% | [7] 18.5% | [8] 87.7%

O=c1ccn(C2CCCO2)c(=O)[nH]1 (stereo unspecified)
inactive: [1] 108% | [2] 102% | [3] 111% | [4] 119% | [5] 112% | [6] 114% | [7] 112% | [8] 110% | [9] 105%

COc1ccc(-c2cc(Cc3cccs3)c(=O)n(Cn3cncn3)n2)cc1
inactive: [1] 98.7% | [2] 92.9% | [3] 88% | [4] 98.5% | [5] 103% | [6] 122% | [7] 106% | [8] 101% | [9] 93.9%

N#Cc1ccc(NC(=O)Nc2ccc(Oc3ccc(NC(=O)Nc4ccc(C#N)cc4)cc3)cc2)cc1
inactive: [2] 31% | [3] 47.4% | [4] 33.8% | [5] 58.7% | [7] 38.9% | [8] 48.9%
active: [1] -56.2% | [6] -21.5% | [9] 2.9%

Cc1cc2c(cc1[N+](=O)[O-])NC(CNC(C)C)CC2 (stereo unspecified)
inactive: [1] 105% | [2] 115% | [3] 88.7% | [4] 95.1% | [5] 99.7% | [10] 96.6% | [7] 124% | [8] 95.1% | [9] 86.3%

CCC1=C(c2ccc(OC)cc2)C(C)(C)Oc2cc(O)c(CN3CCCC3)cc21
inactive: [1] 57.5% | [2] 95.4% | [3] 81.9% | [4] 99.3% | [5] 89.2% | [6] 87.1% | [7] 86% | [8] 84.6% | [9] 68.2%

NC(=O)SCC(=O)Nc1ccccc1-c1ccccc1
inactive: [1] 99.8% | [2] 111% | [3] 104% | [4] 111% | [5] 131% | [6] 133% | [8] 106% | [9] 132%

COc1cc(C2CC(=O)Nc3c2cc(Br)c2ccccc32)cc(Br)c1OC (stereo unspecified)
inactive: [1] 43.3% | [2] 31.7% | [3] 76.2% | [6] 26.7% | [7] 39.6%
active: [4] -64.2% | [5] -15.1% | [8] 6.65% | [9] 4.99%

CCN(CC)CCNc1ccc(Cl)cc1Cl
inactive: [1] 109% | [2] 98.2% | [3] 124% | [4] 117% | [5] 92.5% | [6] 110% | [7] 108% | [8] 103% | [9] 98.6%

COc1ccc(OC)c2c1[nH]c(=O)c1c3ccccc3cn21
active: [1] -21.8% | [2] -80.7% | [3] -45.1% | [4] -29% | [5] -86% | [6] -60.7% | [8] -6.09% | [9] -48.3%

O=C1/C(=C/c2ccc([N+](=O)[O-])o2)Oc2ccc(Br)cc21
inactive: [1] 84.2% | [3] 105% | [5] 92.1% | [7] 106% | [8] 98.3% | [9] 58%
active: [2] 6.99% | [4] 5.15% | [6] -17.9%

O=C1CCCN1C1CCN(Cc2cc3ccccc3[nH]c2=O)c2ccccc21 (stereo unspecified)
active: [1] 3.19%
inactive: [2] 101% | [3] 91.3% | [4] 82.6% | [5] 93.8% | [6] 90% | [7] 98% | [8] 97.4% | [9] 60.1%

COc1cc(C2CC(c3ccc(C)cc3)=NN2C(C)=O)ccc1Oc1ccnc2cc(Cl)ccc12 (stereo unspecified)
inactive: [1] 83.8% | [2] 63.1% | [3] 92% | [5] 13.5% | [6] 81.2% | [8] 54.6% | [9] 62.2%
active: [4] -15.8% | [7] 7.55%

COc1cccc2c1C(=O)c1c(O)c3c(c(O)c1C2=O)C[C@@](O)(/C(C)=N/NC(=O)c1cccc([N+](=O)[O-])c1)C[C@@H]3OC1CC(N)C(O)C(C)O1 (stereo partly specified)
active: [1] -55.6% | [2] -6.79% | [3] -9.12% | [4] -17.3% | [5] -29.7% | [10] -40.7% | [7] -12.3% | [9] -28.9%
inactive: [8] 58.3%

O=C(Nc1ccc(Cl)cc1)c1cc2c(cc1O)[nH]c1ccccc12
active: [1] -61.6% | [2] 8.57% | [10] 6.34% | [8] 0.0543% | [9] -1.88%
inactive: [3] 59.8% | [4] 30.6% | [5] 24.4% | [7] 52%

COc1ccc2c(c1)C(=O)c1c-2c(OCCN(C)C)nc2cc(OC)ccc12
inactive: [3] 44.9% | [5] 23.9% | [7] 35.6% | [9] 47.1%
active: [1] -25.4% | [2] 4.01% | [4] 4.71% | [6] 6.3% | [8] -11.3%

Fc1ccc([C@@H]2CCNC[C@H]2COc2ccc3c(c2)OCO3)cc1
inactive: [1] 32.9% | [2] 95.9% | [3] 73.5% | [4] 90% | [5] 90.8% | [6] 72% | [7] 82.8% | [8] 86.3% | [9] 63.7%

OC(CCC(O)(c1ccccc1)c1ccccc1)(c1ccccc1)c1ccccc1
inactive: [1] 35.5% | [2] 84.7% | [3] 97.2% | [4] 99.4% | [5] 103% | [6] 90.7% | [7] 75.1% | [8] 68.9% | [9] 94.1%

COC(=O)[C@]12CC[C@@H](C)[C@H](C)[C@@H]1C1=CC[C@@H]3[C@@]4(C)C[C@@H](OC(=O)c5ccco5)[C@H](O)[C@@](C)(CO)[C@@H]4[C@H](O)C[C@@]3(C)[C@]1(C)CC2
active: [1] -64.7% | [2] -76.1% | [3] -85.3% | [4] -67.9% | [5] -97.2% | [6] -65% | [7] -39.9% | [8] -80.6% | [9] -68.3%

CN(C)c1ccc2c(c1)/C(=N/O)c1ccccc1-2
inactive: [1] 107% | [2] 97.6% | [3] 96.2% | [4] 82.6% | [5] 90.1% | [10] 93.4% | [7] 36.4% | [8] 41.9% | [9] 85.5%

COc1ccc(Nc2nccc(N3CCN(c4c5ccc(Cl)cc5nc5ccc(OC)cc45)CC3)n2)cc1
inactive: [1] 29.5% | [2] 73.2% | [3] 97.1% | [4] 46.6% | [5] 107% | [6] 75.7% | [7] 80.3% | [8] 75.9% | [9] 48.7%

COc1ccc(Cn2c(NCCCN(C)C)nc(=O)n(Cc3ccc(F)cc3)c2=O)cc1
inactive: [1] 95.7% | [2] 98.9% | [3] 109% | [4] 93.1% | [5] 86.3% | [6] 84.7% | [7] 93.3% | [8] 109% | [9] 83.4%

COc1ccc2nccc(/C=C/c3ccnc4ccc(OC)cc34)c2c1
inactive: [2] 68.9% | [3] 117% | [4] 104% | [5] 115% | [6] 102% | [8] 101% | [9] 98.4%
active: [1] -5.34%

CC(C)(C)c1ccc(S(=O)(=O)O)s1
inactive: [1] 95.9% | [2] 108% | [3] 96.3% | [4] 96.6% | [5] 101% | [7] 88.8% | [8] 106% | [9] 97.9%
active: [6] -12.6%

COc1ccc(C2CC(c3ccc(OC)c(OC)c3)=NN2C(=O)c2cc(OC)c(OC)c(OC)c2)c(OC)c1 (stereo unspecified)
inactive: [1] 92.4% | [2] 91.2% | [3] 93% | [4] 74.7% | [5] 65.6% | [6] 61.6% | [7] 49.6% | [8] 53.2% | [9] 82%

CC(c1cc(Cl)ccc1O)c1cc(Cl)ccc1O
inactive: [1] 20.9% | [2] 46.5% | [3] 70.7% | [4] 39.3% | [5] 27.3% | [7] 10.6% | [9] 89.9%
active: [6] -7.07% | [8] -1.24%

COc1ccc(-c2cncn2-c2ccc(-c3nc4cc(OC)c(OC)c(OC)c4s3)cc2)cc1N
inactive: [1] 62.2% | [2] 37.1% | [3] 96.4% | [4] 46.7% | [5] 103% | [6] 58.8% | [7] 74.7% | [8] 52.4% | [9] 50.5%
